Test [1] addresses Calcium and integrin-binding protein 1 (Homo sapiens) (UniProt Q99828). The experiment in a line: Primary qHTS for Identification of Calcium Integrin Binding Protein 1 (CIB1) Competitor (AID 1508620).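 Note: GST tagged CIB1 binding a fluorescein labelled alphaIIb integrin peptide tracer; top concentration of the series differs between compounds.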 The method, boiled down:
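Fluorescence polarization competition: CIB1-GST (1 uM final) preincubated with compound 15 min at room temperature, then FITC-labeled alphaIIb peptide (100 nM final) added for another 15 min. Polarization read at Ex 480/Em 540.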
(In general: Quantitative high-throughput screening tests each substance at several concentrations.)

A short description of test [2]: Primary qHTS for inhibitors of nuclear receptor binding SET domain protein 2 (NSD2) in an isogenic RCH-ACV NSD2 p.E1099K mutant (9B) (AID 1645876). Note: nearly all actives have a fitted effect of over 70% in size. Note: potency is the fitted concentration of half-maximal effect.

Results filed as inconclusive are left out. Entries that show only a call come without a potency. Unmarked numbers belong to inactive results. Calls of active or inactive are those of the source. Calls come from the whole dose curve; as a rule, active = well fitted inhibition curve with a large enough effect; inconclusive = small, poorly fitted or top-dose-only effect; inactive = flat fitted curve, though single readings scatter.

Chain of Calcium and integrin-binding protein 1 (Homo sapiens) (Q99828 whole entry, looked up): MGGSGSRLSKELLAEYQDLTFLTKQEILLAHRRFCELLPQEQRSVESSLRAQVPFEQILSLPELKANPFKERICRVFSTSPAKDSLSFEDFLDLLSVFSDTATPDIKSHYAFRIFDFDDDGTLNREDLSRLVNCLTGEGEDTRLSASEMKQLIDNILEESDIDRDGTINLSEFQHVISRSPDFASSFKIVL

For `CN1c2ccccc2C(=O)N2CCC3c4ccccc4NC3C21` (configuration not stated), in test [1], the Potency entry was “inactive”. Further, the Potency in test [2] was 2260 nM (active).
The like results for `CN[C@H](CC(C)C)C(=O)N[C@H]1C(=O)N[C@@H](CC(N)=O)C(=O)N[C@H]2C(=O)N[C@H]3C(=O)N[C@H](C(=O)N[C@H](C(=O)O)c4cc(O)cc(O)c4-c4cc3ccc4O)[C@H](O[C@H]3C[C@](C)(N)[C@@H](O)[C@H](C)O3)c3ccc(c(Cl)c3)Oc3cc2cc(c3O[C@@H]2O[C@H](CO)[C@@H](O)[C@H](O)[C@H]2O[C@H]2C[C@](C)(NCc3ccc(-c4ccc(Cl)cc4)cc3)[C@@H](O)[C@H](C)O2)Oc2ccc(cc2Cl)[C@H]1O` were, in that order, “inactive” and “inactive”.
Taken in the same sequence, the figures for `CC(O)CO[C@@H]1O[C@H](CO)[C@@H](O)[C@H](O)[C@H]1O` (some centres not stated) were “inactive” and “inactive”.
`CC1(C)C[C@H](O)C[C@@]2(C)OC(=O)C=C12`: the Potency result in test [1] and in test [2] was “inactive” throughout.
As for `COCC1OC(OC(C)(C)C2CCC3(C)C=C(C4CCC5C4(C)CC(O)C4OC(C(C)(C)OC6OC(CO)C(O)C(O)C6NC(C)=O)CCC45C)CCC3O2)C(NC(C)=O)C(O)C1O` (configuration not stated), in test [1], the Potency result is “inactive”. The activity change, negative = viability loss in test [2] was 1.46% [at 9.23 µM].
On to `CC(C)C[C@H](CC(=O)NO)C(=O)N[C@@H](Cc1ccc2ccccc2c1)C(=O)N[C@@H](C)C(=O)NCCN`, for which the Potency entry in test [1] and in test [2] was “inactive” each time.
In the case of `COc1ccc(C[C@H](N)C(=O)N[C@@H]2[C@H](O)[C@H](n3cnc4c(N(C)C)ncnc43)O[C@@H]2CO)cc1`, the Potency entry in test [1] is “inactive”. Besides, the Potency in test [2] is 325 nM (active).
Taken in the same sequence, the figures for `O=C(O)/C=C/c1ccc(O)c(O[C@@H]2O[C@H](CO)[C@@H](O)[C@H](O)[C@H]2O)c1` were “inactive” and “inactive”.
Take `C=C(CCC1=C(C)[C@H]2[C@H](CC3[C@@H]4CC=C5C[C@@H](O)C[C@@H](O)[C@]5(C)C4[C@H](O)C[C@@]32C)O1)CO[C@@H]1O[C@H](CO)[C@@H](O)[C@H](O)[C@H]1O` (some centres not stated): the Potency result in test [1] is “inactive”. In test [2], the Potency was 483 nM (active).
As to `COC(=O)C1=COC(O[C@@H]2O[C@H](CO)[C@@H](O)[C@H](O)[C@H]2O)[C@H]2[C@@H]1[C@H](OC(=O)CCc1ccc(O)cc1)C[C@]2(C)O` (some centres not stated), the Potency result in test [1] and in test [2] was “inactive” in each case.
For the compound `COC(=O)C1=CO[C@@H](O[C@@H]2O[C@H](CO)[C@@H](O)[C@H](O)[C@H]2O)[C@H]2[C@@H]1CC(OC)O[C@@H]2C` (some centres not stated), the Potency entry in test [1] and in test [2] was “inactive” in each case.
Regarding `CO[C@H]1/C=C/[C@@](C)(O)/C=C/C(=O)O[C@H](C)[C@@H](C)CC/C=C/1C`, in test [1], the Potency result is “inactive”. In addition, the Potency in test [2] is 14200 nM (active).
Take `CC1=CC(=O)[C@]2(O[C@@H]3O[C@@H](C)[C@H](O)[C@@H](O)[C@H]3OC(=O)/C=C/c3ccccc3)C=CO[C@@H](O[C@@H]3O[C@H](CO)[C@@H](O)[C@H](O)[C@H]3O)[C@H]12`: the Potency result in test [1] and in test [2] was “inactive” each time.
In the case of `CS(=O)(=O)c1ccc(-c2nnc(/C=C/c3nnc(-c4ccc(C#N)cc4)o3)n2-c2ccccc2Cl)nc1`, the Potency result in test [1] and in test [2] was “inactive” each time.
For `C[C@@H]1CC[C@]2(C(=O)O)CC[C@]3(C)C(=CCC4[C@@]5(C)C[C@@H](O)[C@H](O)[C@@](C)(CO)C5CC[C@]43C)C2[C@]1(C)O` (some centres not stated), the Potency entry in test [1] and in test [2] was “inactive” in each case.
With `O=C(O)/C=C/c1cc2c(cc1O[C@@H]1O[C@H](CO)[C@@H](O)[C@H](O)[C@H]1O)OCO2`, the Potency entry in test [1] and in test [2] was “inactive” in each case.
Take `CC(=O)NC1C(OC(C)(C)C2CCC3(C)C=C(C4CCC5C4(C)CC(O)C4OC(C(C)(C)O)CCC45C)CCC3O2)OC(CO)C(O)C1O` (configuration not stated): the Potency entry in test [1] and in test [2] was “inactive” throughout.
Consider `CCNC(=O)C1OC(n2cnc3c(N)nc(NCCc4ccc(CCC(=O)O)cc4)nc32)C(O)C1O` (configuration not stated), for which the Potency result in test [1] and in test [2] was “inactive” throughout.
For `C=C(C)C1Cc2cc(C(=O)OC3OC(CO)C(O)C(O)C3O)ccc2O1` (configuration not stated), the Potency entry in test [1] and in test [2] was “inactive” each time.
For `N=c1nc2n(cc1F)C1OC(CO)C(O)C1O2` (configuration not stated), in test [1], the Potency result was “inactive”. In addition, in test [2], the Potency is 57.8 nM (active).
The like results for `C/C(=C\C=C\C(C)C1CCC2(C)C3CCC4C(C)(C)C(=O)CCC45CC35CCC12C)C(=O)O` (configuration not stated) were, in that order, “inactive” and “inactive”.
For `C[C@H]1CC[C@@H]2N(C1)C[C@@H]1[C@H]([C@@H](O)[C@H](O)[C@]3(O)[C@H]1C[C@@]14OC5(O)[C@@H](C[C@@H](O)[C@@H]31)[C@]4(C)CC[C@@H]5O)[C@]2(C)O`, the Potency result in test [1] and in test [2] was “inactive” in each case.
Take `O=C1OCc2cc3cccc(O[C@@H]4O[C@H](CO)[C@@H](O)[C@H](O)[C@H]4O)c3c(O)c21`: the Potency result in test [2] was “inactive”.
As for `CC(=O)OC12COC1CC(O)C1(C)C(=O)C(O)C3=C(C)C(OC(=O)C(O)C(NC(=O)OC(C)(C)C)c4ccccc4)CC(O)(C(OC(=O)c4ccccc4)C21)C3(C)C` (configuration not stated), the Potency result in test [1] was “inactive”. For the same compound, in test [2], the Potency was 6.5 nM (active).

For the origin of these results see PubChem BioAssay (NCATS).
